# Results taken from PubChem BioAssay AID488969 (Vanderbilt High Throughput Screening Facility, 2010).
# Over roughly 110,000 compounds, “z-score” has its median near -0.1; the highest 2% begin near 2. The list comes from a sample in which the highest values are over-represented; it also holds similar structures and randomly drawn compounds. The source made the active and inactive calls.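 How the source made its calls: active means z-score in the third read window above 3 or below -3; inactive means the rest.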
# Molecular target: Metabotropic glutamate receptor 8 (Rattus norvegicus) (UniProt P70579)
# Assay: mGluR8 Gi/Go-coupled signaling modulation – cell-based, rat, thallium flux, HTS, primary screen (AID 488969)
# Conditions: HEK293 rat mGluR8, GIRK (G protein-gated inwardly rectifying potassium channel) thallium flux, FluoZin2; at 10 µM; stronger effect = higher value; submaximal glutamate (EC20) added with thallium
# Chain of Metabotropic glutamate receptor 8 (Rattus norvegicus) (P70579 whole entry, looked up): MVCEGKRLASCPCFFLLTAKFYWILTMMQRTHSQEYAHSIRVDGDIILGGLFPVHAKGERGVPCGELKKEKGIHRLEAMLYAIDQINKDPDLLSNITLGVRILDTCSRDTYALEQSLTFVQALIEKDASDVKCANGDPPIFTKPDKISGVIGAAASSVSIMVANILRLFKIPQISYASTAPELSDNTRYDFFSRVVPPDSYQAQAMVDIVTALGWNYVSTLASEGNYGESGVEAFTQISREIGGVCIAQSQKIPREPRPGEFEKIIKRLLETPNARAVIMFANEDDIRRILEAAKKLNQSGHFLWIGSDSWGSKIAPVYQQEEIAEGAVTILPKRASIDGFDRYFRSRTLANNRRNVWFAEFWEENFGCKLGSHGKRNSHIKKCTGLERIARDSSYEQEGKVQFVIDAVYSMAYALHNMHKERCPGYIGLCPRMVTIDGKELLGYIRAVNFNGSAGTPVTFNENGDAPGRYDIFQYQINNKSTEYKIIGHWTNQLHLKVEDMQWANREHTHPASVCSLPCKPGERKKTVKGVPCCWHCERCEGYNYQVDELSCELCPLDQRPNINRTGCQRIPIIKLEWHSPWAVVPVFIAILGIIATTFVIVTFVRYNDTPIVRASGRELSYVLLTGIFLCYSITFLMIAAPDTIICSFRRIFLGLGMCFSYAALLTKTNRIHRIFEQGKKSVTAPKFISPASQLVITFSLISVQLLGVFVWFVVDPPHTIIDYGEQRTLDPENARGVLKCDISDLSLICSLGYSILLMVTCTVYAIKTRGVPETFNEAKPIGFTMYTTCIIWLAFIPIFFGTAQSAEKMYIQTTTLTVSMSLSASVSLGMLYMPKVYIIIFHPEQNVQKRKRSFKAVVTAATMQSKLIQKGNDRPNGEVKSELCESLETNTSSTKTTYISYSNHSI
row,Structure (SMILES),z-score
1,CC(=O)c1c(C)[nH]c(C(=O)COC(=O)CNS(=O)(=O)c2ccccc2)c1C,-0.187
2,Cc1sc2nc(C3CC3)nc(SCC(=O)N3CC(=O)Nc4ccccc43)c2c1C,3.69 (active)
3,O=C(COc1ccccc1F)N1c2ccccc2CCc2ccccc21,-0.375
4,O=[N+]([O-])c1ccc(-c2cn(-c3ccccc3)c(=S)[nH]2)cc1,-0.00967
5,CCOc1ccc(-n2c(SCc3nc(-c4cccs4)no3)nnc2-c2ccncc2)cc1,7.31 (active)
6,OCCCCNCc1ccc(OCc2ccc(Cl)cc2Cl)cc1,1.19
7,Cc1sc2nc(C3CC3)nc(SCC(=O)N3c4ccccc4CC3C)c2c1C (stereo unspecified),-0.291
8,COCCn1c(SCc2nc(N)nc(Nc3ccccc3C)n2)nc2ccccc2c1=O,-0.279
9,CC1CC(C)CN(c2ncnc3c2cnn3Cc2ccc(Cl)cc2)C1 (stereo unspecified),-0.714
10,Cc1c(/C=N/NC(N)=O)c2ccccn2c1C(=O)c1ccc(F)cc1,-0.327
11,CCN(CC)c1ccc(NC(=O)/C=C\c2ccccc2Cl)cc1,-0.341
12,Cn1c(=O)c(C(=S)NC(=O)C2CC2)c(N)n(Cc2ccccc2)c1=O,0.362
13,COc1cccc(CNCc2ccc(SC)cc2)c1OC,-0.19
14,COC(=O)N1CCN(c2ccc(OC)cc2)CC1,-0.134
15,O=C(NCc1cccs1)c1cc(-c2cccc(Cl)c2)on1,-1.01
16,Cc1scc(-c2n[nH]c(=S)n2Cc2ccccc2)c1C,0.854
17,CCOC(=O)c1c(-c2ccc(C)cc2)csc1NC(=S)NC(=O)c1ccccc1,0.153
18,CN(CCO)c1ccc([N+](=O)[O-])cc1C(=O)O,0.404
19,Cc1ccc(OCCn2c(=O)sc3ccccc32)cc1,-0.193
20,COCCCNCCCOc1ccc(Cl)cc1Br,3.75 (active)
21,CCCn1cc(SCC(=O)NCC2CCCO2)c2ccccc21 (stereo unspecified),0.0527
22,O=C(CSCc1ccccc1Br)N/N=C/c1ccc2c(c1)OCO2,-0.0558
23,CC(C)NC(=O)c1cccc(Br)c1,-0.0557

row,Structure (SMILES),z-score
1,CCCCCCOC(=O)C(C#N)c1nc2ccccc2nc1N1CCN(CC)CC1 (stereo unspecified),0.709
2,CCn1c(SCC(N)=O)nnc1-c1ccc(S(=O)(=O)N2CCN(C)CC2)cc1,-0.217
3,CC(C)n1c(=O)[nH]c2ccccc21,1.11
4,CN1/C(=C\C(=S)NC(=O)c2ccc([N+](=O)[O-])cc2)C(C)(C)c2ccccc21,0.213
5,COc1ccccc1NC(=O)COc1ccc(Br)cc1CO,2.95
6,COc1cccc(C(=O)Nc2ccc(NC(C)=O)cn2)c1,0.157
7,S=c1[nH]nc(-c2cc3c(s2)-c2ccccc2CC3)o1,16.3 (active)
8,Cc1ccc2nc3sc(C(=O)Nc4c(C)[nH]c(=O)[nH]c4=O)c(N)c3cc2c1,-0.158
9,CC1=CC(C)(C)N(C(=O)CN2C(=O)c3ccccc3C2=O)c2ccc(C)cc21,0.455
10,CCn1nnc(NC(=O)c2cccnc2Cl)n1,-0.48
11,CCc1ccc2c(c1)c(N=NC1=NC(=O)CS1)c(O)n2C,2.09
12,CCC(=O)c1c[nH]c(C(=O)NCCCN2CCOCC2)c1,-0.121
13,CCSc1ncnc2sc(C)c(C)c12,-0.112
14,O=C(Nc1ccc2oc(-c3ccncc3)nc2c1)c1ccccc1F,-0.225
15,CCNc1nnc(-c2ccncc2)s1,-0.233
16,CN(C)CCNc1oc(COc2ccc(Cl)cc2)nc1C#N,1.5
17,O=c1cc(CN2CCOCC2)nc(C2CC2)[nH]1,5.57 (active)
18,Cc1nn(C)c(C)c1S(=O)(=O)N(CC(=O)NCCCOC(C)C)c1ccc(C(C)C)cc1,-0.0899
19,O=C1CC(C(F)(F)C(F)(F)C(F)(F)C(F)(F)F)=Nc2ccccc2N1,-0.248
20,CCc1ccc(-n2cc(-c3ccc([N+](=O)[O-])cc3)[nH]c2=S)cc1,0.69
21,CCCCOC(=O)c1ccc(NC(=O)/C=C/c2cccs2)cc1,-0.063
22,COc1ccc(C/C(C)=N/NC(=S)Nc2ccccc2)cc1,5.19 (active)
23,CCCOc1cccc(-c2cc(-c3n[nH]c(=S)n3CC)c3ccccc3n2)c1,4.22 (active)

row,Structure (SMILES),z-score
1,CC(C)COc1ccc(Cc2cnc(N)nc2N)cc1,7.02 (active)
2,CC(C)CCOP(=O)(c1ccc(N(C)C)cc1)C(O)c1ccccn1 (stereo unspecified),5.74 (active)
3,S=C(NCc1ccco1)Nc1ccc(N2CCOCC2)cc1,-0.00184
4,CC1(C)Cc2nc3sc4c(SCC(=O)NC(c5ccccc5)c5ccccc5)ncnc4c3cc2CO1,0.0674
5,CCNC(=O)NC(=O)C(C)OC(=O)c1cccnc1SC (stereo unspecified),-0.0754
6,COc1ccc(N2C(=O)/C(=C/c3cccnc3)NC2=S)cc1,-0.439
7,COc1ccc(C(=O)CSc2nc3ccccc3n2CC(=O)NC(C)(C)C)cc1,-0.144
8,Cc1ccc2nc(-c3ccc(NC(=S)NC(=O)C(C)C)cc3)sc2c1,-0.127
9,CCCc1ccccc1OCCNC(C)=O,-0.472
10,C/C(=N\NC(=O)C(=O)Nc1cccc(C(F)(F)F)c1)c1ccc(Cl)s1,0.376
11,O=C(NCCCN1CCC(Cc2ccccc2)CC1)C1CC(=O)N(C2CCCCCC2)C1 (stereo unspecified),1.25
12,CCOc1ccc2c(c1)n(CO)c(=S)n2CO,0.0706
13,CCOc1ccccc1CNC(=O)CCNC(=O)Cn1ccc2ccccc2c1=O,0.269
14,Cc1cc(Cl)ccc1OCC(=O)Nc1ccccc1N1CCOCC1,2.81
15,S=C1NCCc2ccccc2C1c1ccccc1 (stereo unspecified),-0.276
16,COc1ccc(/C=N/NC(=O)C[n+]2ccccc2)c(OC)c1OC,-0.273
17,CC1=C(Sc2ccccn2)C(=O)NC(C)(C)C1,0.338
18,CCOC(=O)c1cnc2c(Cl)cccc2c1NCCN(C)C,0.313
19,CCc1cc(-c2n[nH]c(=S)n2Cc2ccccc2)cs1,0.464
20,N#CCN1C(=S)N=C(Nc2cccc(Cl)c2)C12CCCCC2,2.57
21,COc1ccc(Cl)cc1C(=O)NNC(=S)NC(=O)c1cc(-c2ccc(Cl)cc2)nc2ccccc12,0.219
22,COc1cc(CNCCc2c[nH]c3ccccc23)ccc1OCc1ccc(F)cc1,3.41 (active)
23,Oc1ccc2ccccc2c1N=Nc1ccccn1,2.19

row,Structure (SMILES),z-score
1,Cc1nn(C)cc1CNC(=O)Nc1ccc(Br)cc1Cl,-0.126
2,Cn1cccc1/C=N/n1c(-c2ccc(Cl)cc2Cl)n[nH]c1=S,2.46
3,CCOc1ccc(NC(=O)Nc2ccc3nccnc3c2)cc1,-0.163
4,O=[N+]([O-])c1ccc(Cl)c(S(=O)(=O)N2CCCCCC2)c1,-0.0418
5,Cc1cc(NS(=O)(=O)c2ccc(NC(=S)NC(=O)c3ccccc3)cc2)no1,2.22
6,COc1ccc(Cl)cc1C(=O)NNC(=S)NC(=O)c1cc(-c2ccccc2)nc2ccccc12,1.06
7,CCOC(=O)Cn1c(C)cc(=O)c2cccc(C)c21,-0.0778
8,Cc1ccc(N=C2NC(=O)CS2)cc1,2.26
9,O=S(=O)(c1ccc(S(=O)(=O)N2CCCC2)cc1)N1CCCCCC1,0.224
10,Cc1ccccc1C(=NCCCN(C)C)c1ccccc1C,0.825
11,CCOCCCn1c(SCC(=O)NC(C)C)nc2ccccc2c1=O,0.328
12,Cn1c(NC(=O)Cc2cccs2)cc(=O)n(C)c1=O,0.422
13,S=c1[nH]nc(-c2ccc3ccccc3n2)n1-c1cc(Cl)cc(Cl)c1,2.18
14,Cn1c(NC(=O)CCc2ccccc2)cc(=O)n(C)c1=O,-0.492
15,COc1ccc(S(=O)(=O)N2CCC(CN3C(=O)c4cccc5cccc(c45)C3=O)CC2)cc1,-0.138
16,CCC(C)(C)NC(=O)C(c1ccc(F)cc1)N(Cc1ccco1)C(=O)c1snc(C(N)=O)c1N (stereo unspecified),-0.00804
17,Cc1ccc(CSc2ccc(-c3ccco3)nn2)cc1,0.361
18,O=C(O)CCc1ccc(S(=O)(=O)N2CCOCC2)cc1,0.0366
19,Cc1cccc(C)c1NC(=S)NC(=O)CCc1ccccc1,1.73
20,CN(C)CCCN1C(=O)CSC1c1ccccc1 (stereo unspecified),-0.244
21,CCCc1cc(=O)[nH]c(/N=C(/NC(=O)c2ccccc2)Nc2ccc3c(c2)OCCO3)n1,-0.0513
22,CCOC(=O)N1CCN(/C=C(\C#N)c2nc3ccccc3s2)CC1,1.73
23,COc1ccc2nc(SCC(=O)Nc3ccc4c(c3)CCC4)[nH]c2c1,0.226

row,Structure (SMILES),z-score
1,Cc1ccc(OCc2nc(-c3ccc(-n4cccc4)cc3)no2)cc1C,-0.0508
2,O=C(CSc1ccc2nnc(-c3cccc(F)c3)n2n1)N1CCCc2ccccc21,-0.911
3,C=CCn1c(=N)c(C(=O)OCC)cc2c(=O)n3cccc(C)c3nc21,-0.017
4,Cn1nnc(NC(=O)COc2ccc(C3CCCCC3)cc2)n1,0.85
5,COc1cc(CNCC(C)C)c(Br)cc1OCC(=O)NCc1ccccc1,0.232
6,CCCS(=O)(=O)N1CCCC(c2nc(-c3ccc(OC)cc3)no2)C1 (stereo unspecified),0.0798
7,COc1ccc(-n2c(=O)[nH]cc(C(=O)Nc3ccccc3)c2=O)cc1,0.241
8,CCOC(=O)Cc1csc(NC(=S)NC(=O)c2ccc(C)cc2)n1,8.13 (active)
9,O=C(N/N=C/c1ccco1)c1cc([N+](=O)[O-])cc([N+](=O)[O-])c1,0.778
10,CCn1c(O)c(N=NC2=NC(=O)CS2)c2ccccc21,0.217
11,Cc1ccc(C(=O)N/N=c2\sc3ccccc3n2C)cc1,0.37
12,O=C(Nc1nnc(-c2ccc(Cl)cc2)o1)C1=COCCO1,2.01
13,C=CCNC(=O)c1ccc(-c2nc(-c3ccccc3)cs2)cc1,0.133
14,Cc1ccc(-c2noc(CCC(=O)N(C)c3ccccc3C)n2)cc1,0.361
15,CCCCCCCCSc1n[nH]c(N)n1,0.0327
16,S=C1NCCc2ccc(Cl)cc2C1c1ccccc1 (stereo unspecified),-0.00171
17,COC(=O)Nc1nnc(Cc2ccc(Cl)cc2)s1,2.4
18,CCOC(=O)c1ccc2nc(NC(=O)c3ccco3)sc2c1,-0.0743
19,Cc1cccc(N2CCN(C(=O)c3ccc(Cl)c(S(=O)(=O)N4CCc5ccccc5C4)c3)CC2)c1C,3.61 (active)
